Source: PubChem BioAssay
USP30 inh: inhibitors of human USP30 deubiquitinase. 47,000 tested, 5.3% active. purified USP30, Ub-rhodamine cleavage fluorescence. Q70CQ3. inhibition, % at 25 µM
USP8 block: human USP8 deubiquitinase inhibition; inhibition, % at 20 µM; AID 1645853; purified USP8, Ub-rhodamine cleavage fluorescence, 30 min; P40818; 47,000 tested, 4.2% active
USP10 block: blocks human USP10 ubiquitin-rhodamine cleavage. purified USP10, Ub-rhodamine fluorescence, 60 min. 47,000 tested, 1.1% active. AID 1645856. inhibition, % at 20 µM
Target sequence (Q14694 whole entry, looked up): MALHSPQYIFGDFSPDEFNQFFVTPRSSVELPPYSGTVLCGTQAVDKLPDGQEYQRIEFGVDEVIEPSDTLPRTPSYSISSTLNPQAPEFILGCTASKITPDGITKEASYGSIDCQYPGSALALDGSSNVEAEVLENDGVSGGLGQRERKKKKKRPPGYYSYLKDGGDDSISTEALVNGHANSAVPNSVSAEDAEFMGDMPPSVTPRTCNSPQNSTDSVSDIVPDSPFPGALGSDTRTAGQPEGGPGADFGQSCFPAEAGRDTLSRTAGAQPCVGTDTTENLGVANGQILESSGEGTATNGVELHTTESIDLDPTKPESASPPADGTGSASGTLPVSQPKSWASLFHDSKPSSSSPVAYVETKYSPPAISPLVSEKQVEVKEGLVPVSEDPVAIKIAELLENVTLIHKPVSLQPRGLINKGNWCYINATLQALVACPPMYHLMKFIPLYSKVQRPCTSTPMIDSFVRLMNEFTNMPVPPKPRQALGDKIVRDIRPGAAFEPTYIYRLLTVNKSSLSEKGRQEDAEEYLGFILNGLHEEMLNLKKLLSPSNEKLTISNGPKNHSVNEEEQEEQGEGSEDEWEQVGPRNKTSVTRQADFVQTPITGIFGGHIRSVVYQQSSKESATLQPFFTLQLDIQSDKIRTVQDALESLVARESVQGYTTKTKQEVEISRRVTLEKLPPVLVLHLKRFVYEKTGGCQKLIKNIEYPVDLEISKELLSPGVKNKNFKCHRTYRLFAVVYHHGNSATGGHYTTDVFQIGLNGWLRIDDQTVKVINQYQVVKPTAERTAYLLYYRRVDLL
USP17 block: human USP17-like deubiquitinase inhibition; A8MUK1; purified USP17, Ub-rhodamine cleavage fluorescence, 3 h; inhibition, % at 50 µM; 47,000 tested, 6.5% active; AID 1645855
UCHL1 inh: human UCHL1 deubiquitinase inhibition | P09936 | purified UCHL1, Ub-rhodamine cleavage fluorescence | inhibition, % at 20 µM | 47,000 tested, 0.2% active
USP7 inh: blocks human USP7 ubiquitin-rhodamine cleavage; Q93009; inhibition, % at 20 µM; 47,000 tested, 0.3% active; purified USP7, Ub-rhodamine cleavage fluorescence
* hit, by the source's call. This is a sample that favours compounds with a hit; in the whole collection about 13% have one here. Rule as the data show it: active = inhibition above about 30%; inactive = the rest.

What do the screens show for `COc1cc(/C=C\C(=O)Nc2c3c(nn2-c2ccc(F)cc2)CS(=O)(=O)C3)cc(OC)c1OC`?
USP30 inh: -70; USP8 block: -63; USP10 block: -9; USP17 block: -31; UCHL1 inh: -14; USP7 inh: -15

Results for COc1ccc(-c2noc(N3CCCC(C(=O)Nc4cccc(OC)c4)C3)n2)cc1 (configuration not stated) ?
USP30 inh: -1; USP8 block: 9; USP10 block: 1; USP17 block: 22; UCHL1 inh: 3; USP7 inh: 1

How did CCc1ccc(NC(=O)CN=C2NS(=O)(=O)C(c3ccc(CC)cc3)=C2C)cc1 do in these assays?
USP30 inh: 23; USP8 block: 1; USP10 block: 8; USP17 block: 58*; UCHL1 inh: 1; USP7 inh: 9

Results for CCNS(=O)(=O)c1ccc(-c2ccc(-n3cnnn3)cc2)cc1 ?
USP30 inh: 25; USP8 block: 24; USP10 block: 16; USP17 block: 20; UCHL1 inh: 4; USP7 inh: 4

How did CS(=O)(=O)N1CCCc2cc(C(=O)Nc3ccc4c(c3)OCO4)ccc21 do in these assays?
USP30 inh: 12; USP8 block: 15; USP10 block: 4; USP17 block: 4; UCHL1 inh: 2; USP7 inh: 1

Results for CCN1CCc2c(cccc2-n2nnc(C(=O)N3CCCC3)c2C)C1 ?
USP30 inh: -45; USP8 block: -12; USP10 block: -8; USP17 block: -22; UCHL1 inh: -3; USP7 inh: -3

Results for Cc1ccc(-c2nc(CNC(=O)C(C)Oc3ccccc3F)cs2)cc1 (configuration not stated) ?
USP30 inh: 46*; USP8 block: 5; USP10 block: 7; USP17 block: 7; UCHL1 inh: 6; USP7 inh: -14

Results for CCCNC(=O)[C@H](Cc1ccccc1)NC(=O)N1CCn2c1nc1ccccc12 ?
USP30 inh: 39*; USP8 block: -3; USP10 block: 2; USP17 block: 40*; UCHL1 inh: -1; USP7 inh: -12

What do the screens show for `COc1ccc(-c2nc(C)c(C(=O)NCc3ccc(S(N)(=O)=O)cc3)s2)cc1`?
USP30 inh: 19; USP8 block: -71; USP10 block: 9; USP17 block: 57*; UCHL1 inh: 1; USP7 inh: 2

What do the screens show for `O=C(Nc1cccc(OC(=O)c2ccc(Cl)cc2)c1)c1ccc(Cl)cc1`?
USP30 inh: -3; USP8 block: 18; USP10 block: 13; USP17 block: 63*; UCHL1 inh: 1; USP7 inh: 15

Results for CCC(C)[C@H](NC(=O)N1CCn2c1nc1ccccc12)C(=O)NCCC1=CCCCC1 (some centres not stated) ?
USP30 inh: -25; USP8 block: 0; USP10 block: 1; USP17 block: 36*; UCHL1 inh: 0; USP7 inh: -8

What do the screens show for `CN1CCN(c2nc(-c3ccncc3)nc3c2CCC3)CC1`?
USP30 inh: -2; USP8 block: 6; USP10 block: 0; USP17 block: 5; UCHL1 inh: -1; USP7 inh: 1

Results for O=C(Cc1cccs1)Nc1nnc(SCc2ccc([N+](=O)[O-])cc2)s1 ?
USP30 inh: -176; USP8 block: 0; USP10 block: 24; USP17 block: -4; UCHL1 inh: 2; USP7 inh: -2

How did COc1cccc(NC(=O)c2ccc3noc(-c4ccc(Cl)cc4)c3c2)c1 do in these assays?
USP30 inh: 0; USP8 block: 3; USP10 block: 14; USP17 block: 58*; UCHL1 inh: 0; USP7 inh: 5

Results for O=C(CC1CCCCC1)Nc1cc(F)c2nc(N3CCOCC3)ccc2c1 ?
USP30 inh: -63; USP8 block: 65*; USP10 block: -7; USP17 block: 40*; UCHL1 inh: -4; USP7 inh: -3

Results for O=C(C1C[C@@H]2CC[C@H]1C2)N1CCC2(CC1)CNCCO2 (some centres not stated) ?
USP30 inh: 8; USP8 block: -91; USP10 block: 0; USP17 block: -20; UCHL1 inh: 1; USP7 inh: 2

How did Cc1ccc(NC(=O)c2ccc3c(c2)N(S(C)(=O)=O)CC3)cc1 do in these assays?
USP30 inh: 14; USP8 block: 2; USP10 block: 10; USP17 block: 51*; UCHL1 inh: 1; USP7 inh: 2

How did CN1C(=O)Cc2cc(S(=O)(=O)N3CCC(c4ccncc4)CC3)ccc21 do in these assays?
USP30 inh: 22; USP8 block: 16; USP10 block: 2; USP17 block: 39*; UCHL1 inh: 0; USP7 inh: 7

Results for Cc1cccc2nc(C(=O)N3CC(C(=O)N4CCOCC4)Oc4ccccc43)cn12 (configuration not stated) ?
USP30 inh: -2; USP8 block: -1; USP10 block: 6; USP17 block: -2; UCHL1 inh: 0; USP7 inh: 2

Results for NCc1nnc2n1CCN(C(=O)c1ccc3c(c1)OCO3)C2 ?
USP30 inh: 11; USP8 block: 9; USP10 block: -3; USP17 block: 21; UCHL1 inh: 1; USP7 inh: 4

How did CCCCN(CC)c1ncnc2c1sc1nc(-c3ccccc3)c3c(c12)CC(C)(C)OC3 do in these assays?
USP30 inh: -3; USP8 block: 1; USP10 block: 1; USP17 block: -38; UCHL1 inh: -2; USP7 inh: -1

How did Cc1ccc(N2C(=O)N(CC(=O)Nc3ccc(N4CCOCC4)cc3)C(=O)C2C)cc1 (configuration not stated) do in these assays?
USP30 inh: 11; USP8 block: 16; USP10 block: -1; USP17 block: 8; UCHL1 inh: 2; USP7 inh: 4

Results for O=C(Nc1cccn(Cc2c(Cl)cccc2Cl)c1=O)c1ccccc1[N+](=O)[O-] ?
USP30 inh: 46*; USP8 block: -49; USP10 block: 6; USP17 block: 9; UCHL1 inh: 3; USP7 inh: 6

What do the screens show for `COc1ccc(S(=O)(=O)N2CCc3nc4ccccc4n3CC2)cc1`?
USP30 inh: 54*; USP8 block: -97; USP10 block: 2; USP17 block: 57*; UCHL1 inh: -1; USP7 inh: 1

Results for Cc1ccc2c(C)c(C(=O)N(Cc3ccc(Cl)cc3)Cc3ccco3)oc2c1C ?
USP30 inh: 0; USP8 block: 49*; USP10 block: 16; USP17 block: 35*; UCHL1 inh: 8; USP7 inh: 12

Results for CC(=O)O[C@H]1CC[C@]2(C)[C@H]3C(=O)C=C4[C@@H]5C[C@@](C)(C(=O)O)CC[C@]5(C)CC[C@@]4(C)[C@]3(C)CC[C@H]2C1(C)C ?
USP30 inh: 5; USP8 block: 8; USP10 block: 14; USP17 block: 7; UCHL1 inh: -1; USP7 inh: 7
